Test results published in PubChem BioAssay (NCATS).
Unmarked numbers belong to inactive results. The source made the active and inactive calls. Calls come from the whole dose curve; as a rule, active = well fitted inhibition curve with a large enough effect; inconclusive = small, poorly fitted or top-dose-only effect; inactive = flat fitted curve, though single readings scatter. *1 amine or outer side, *2 acyl side, *3 side chain or, on linkers, in order; H or OH if unused. Where a SMILES comes first, the peptide text is derived from it. Bridges are numbered along the chain shown (N, C = ends). X6 = O=C(CCC[*:2])[*:1]
Potency is the fitted concentration of half-maximal effect.

What follows are compounds tested against Luciferin 4-monooxygenase (Photinus pyralis) (UniProt P08659) (assay: Primary firefly luciferase (FLuc) qHTS assay for identification of artifact compounds. (AID 1845220; note: nearly all actives have a fitted effect of over 60% in size)). Details: purified firefly luciferase, luminescence, 5 min; series mostly up to 54.1 µM; activity change, negative = inhibition: at the top concentration.
Description: PI: Alexander Tropsha Ph.D.
UNC Eshelman School of Pharmacy
University of North Carolina, Chapel Hill, North Carolina
Hits from high-throughput screening (HTS) of chemical libraries are often false positives due to their interference with the assay detection technology. In response to this problem, we generated the largest publicly available library of chemical liabilities and developed a free webtool to predict HTS artifacts, both of which are described herein. More specifically, we generated, curated, and integrated HTS datasets for thiol reactivity, redox activity, and luciferase (firefly and nano) activity. Using these curated datasets, we developed and validated several Quantitative Structure-Interference Relationship (QSIR) models to predict nuisance behavior. […] These models were employed for virtual profiling of the National Center for Advancing Translational Science's (NCATS) in-house library, and 256 compounds for each assay were selected for the experimental validation of nuisance behavior. The BA for these external predictions ranged from 58 to 78% for compounds within the applicability domains of the models. […] The models developed in this study, along with aggregation models previously developed by our group (SCAM Detective) were implemented in "Liability Predictor," an online tool which may be used as part of chemical library design or for triaging HTS hits. Both the models and the curated datasets are publicly available at https://liability.mml.unc.edu/.
SEQUENCE No. (e.g., 1, 2, 3, etc.); […] (e.g., Cells, Incubation, Reagent, etc.); VALUE; DESCRIPTION.
1; Reagent; 3 uL; Luciferase substrate mixture.
2; Compounds and control; 16 nL; Kalypsis pin tool (Wako USA) equipped with a 1536-well pin head.
4; Reagent; 1 uL; Luciferase enzyme.
6; Detection; Luminescence, ViewLux microplate reader.
NOTES (numbers refer to Sequence numbers above)
1. 3 uL of luciferase substrate mixture containing D-luciferin and ATP (final concentrations of 10 uM and 10 uM, respectively) in assay buffer (10 mM Mg-acetate, 0.01% Tween-20, 0.05% bovine serum albumin, 50 mM Tris acetate, pH 7.6) was dispensed into all wells of a 1536-well assay plate (solid-bottom white plate; Greiner Bio One, Monroe, NC).
2. A Wako Pin-tool (Wako Automation, Richmond, VA) was used to transfer 16 nL of compounds (consisting of 7-plates in qHTS format, final concentration range 18.3 nM to 114 uM) or control PTC124 (final concentration range 1.22 nM to 40 uM).
3. 15 min. incubation at room temperature protected from light.
4. 1 uL of luciferase enzyme (final concentration 10 nM, Photinus pyralis luciferase) or buffer was dispensed for a final assay volume of 4 uL.
5. Plates were centrifuged (121xg, 15 seconds) and incubated for 5 minutes.
6. Samples were read for luminescence on a ViewLux CCD imager (PerkinElmer). Data were normalized to no-enzyme (0% activity) and no-inhibitor (DMSO; 100%) controls and the resulting percent inhibition data were fitted to a 4-parameter Hill equation using NCATS in-house software.
In the case of `C[C@]1(OC(=O)/C=C/c2ccccc2)C[C@H](O)[C@]2(O)C=CO[C@@H](O[C@@H]3O[C@H](CO)[C@@H](O)[C@H](O)[C@H]3O)C12` (stereo not given in full), the “activity change, negative = inhibition” value is reported as 4.63% [at 25.7 µM]. With `COC(=O)C1=COC(OC2OC(CO)C(O)C(O)C2O)C2C1CC(OC(=O)C(O)CC(=O)O)C2C` (stereo not given) the “outcome” value was “inactive [at 25.7 µM]”. With `CC1(C)CCC(C)(C)c2cc([C@@H](O)C(=O)Nc3ccc(C(=O)O)cc3F)ccc21` the “outcome” value was “inactive”. For `COc1cc(C[C@H]2COC(=O)[C@@H]2Cc2ccc(O)c(OC)c2)ccc1O`, the “activity change, negative = inhibition” value was 0.168%. `C[C@@H]1O[C@@H](O[C@H]2[C@H](O[C@H]3CO[C@@H](O[C@H]4CC[C@@]5(C)C(CC[C@]6(C)C5CC[C@]57OC[C@@]8(CC[C@](C)(CO)CC85)[C@H](O)C[C@]76C)C4(C)C)[C@H](O[C@@H]4O[C@H](CO)[C@@H](O)[C@H](O)[C@H]4O)[C@H]3O)O[C@H](CO)[C@@H](O)[C@@H]2O)[C@H](O)[C@H](O)[C@H]1O` (stereo not given in full) was tested, and the activity change, negative = inhibition was 0.85% [at 11.6 µM]. For `c1ccc(Cc2ncc3c(n2)CCNCC3)cc1`, the “activity change, negative = inhibition” value was -2.75%. With `CO[C@@H]1CC[C@H](OC[C@]2(COC(=O)c3ccc(C)[nH]3)[C@H](OC(C)=O)CC[C@@]3(C)[C@@H]4CC=C(C)[C@@H](C5=C(O)C(=O)OC5O)[C@]4(C)CC[C@@H]32)O[C@H]1C` (stereo not given in full) the “activity change, negative = inhibition” value was 3.72% [at 25.7 µM]. With `CC(=O)OC[C@@]12[C@@H](OC(C)=O)C[C@@H](C)[C@](C)([C@@H]3C[C@H]4C=CO[C@H]4O3)[C@H]1CCC[C@]21CO1` the “outcome” value was “inactive [at 25.7 µM]”. For `CC(C)c1nc(N(C)S(C)(=O)=O)nc(-c2ccc(F)cc2)c1/C=C/[C@@H](O)C[C@@H](O)CC(=O)O`, the “activity change, negative = inhibition” value was 1.11%. `CC[C@H]1OC(=O)C[C@@H](O)[C@H](C)[C@@H](O[C@@H]2O[C@H](C)[C@@H](O)[C@H](N(C)C)[C@H]2O)[C@@H](CCN2C[C@H](C)C[C@H](C)C2)C[C@@H](C)C(=O)/C=C/C(C)=C/[C@@H]1CO[C@@H]1O[C@H](C)[C@@H](O)[C@@H](OC)[C@H]1OC` was tested, and the “activity change, negative = inhibition” value was 1.04%. In the case of `c1ccc(Nc2nc3c(s2)CCCc2[nH]ncc2-3)nc1`, the Potency is reported as 8.49 µM (active). With `COc1cc(/C=C/C(=O)O[C@H]2[C@H](O)[C@@H](CO)O[C@@]2(CO)O[C@H]2O[C@H](COC(=O)c3ccc(O)cc3)[C@@H](O)[C@H](O)[C@H]2O)cc(OC)c1OC` the “outcome” value was “inactive [at 25.7 µM]”. In the case of `COC(=O)C1C(CC(C)=O)C=CC(O)C12Oc1cc(C)cc(O)c1C2=O` (stereo not given), the “activity change, negative = inhibition” value is reported as -2.48%. `C=C/C=C/[C@@H]1OC[C@H](/C=C/C=C/C)[C@H]1O` was tested, and the “outcome” value was “inactive [at 86.2 µM]”. For `C=C1C[C@@]23CC[C@@H]4[C@](C)(C(=O)O)CCC[C@@]4(C)C2=CC[C@H]1C3`, the “outcome” value was “inactive”. With `N[C@H]1C[C@H]1c1ccc(-c2cccc(O)c2)cc1` the Potency was “inactive”. For `C/C=C/C=C/C=C/C(=O)O[C@@H]1C=C(CO)C(O)(C(=O)O)[C@@]2(C)CCCC(C)(C)[C@H]12` (stereo not given in full), the “activity change, negative = inhibition” value was 0.222% [at 25.7 µM]. For `CC1=C(C)C(=O)OC(C(C)C2C(O)CC3C4C5OC5C5(O)CC(OC6OC(CO)C(O)C(O)C6O)CC(O)C5(C)C4CCC32C)C1` (stereo not given), the “activity change, negative = inhibition” value was 1.41% [at 25.7 µM]. With `N[C@@H](CC(=O)N1CCn2c(nnc2C(F)(F)F)C1)Cc1[nH]nc2c(F)c(F)ccc12` the “activity change, negative = inhibition” value was 0.716%. For `COC(=O)[C@H](OC(C)=O)[C@H]1C(C)(C)C(=O)[C@H]2CC3=C4CC(=O)O[C@@H](c5ccoc5)[C@]4(C)CCC3[C@@]1(C)C2=O` (stereo not given in full), the “activity change, negative = inhibition” value was -3.33% [at 25.7 µM]. For `CC1(CO)CC2C(O)C(=O)C3(CO)CC3(C)C2C1` (stereo not given), the “activity change, negative = inhibition” value was 2.74%. With `C[C@@H]1O[C@@H](O[C@H]2[C@H](O)[C@@H](O)[C@H](OC[C@H]3O[C@@H](OC(=O)[C@]45CCC(C)(C)C[C@H]4C4=CCC6[C@@]7(C)C[C@H](O)[C@H](O[C@@H]8O[C@H](CO)[C@@H](O)[C@H](O)[C@H]8O)[C@@](C)(C(=O)O)C7CC[C@@]6(C)[C@]4(C)CC5)[C@H](O[C@@H]4O[C@H](CO)[C@@H](O)[C@H](O)[C@H]4O)[C@@H](O)[C@@H]3O)O[C@@H]2CO)[C@H](O)[C@H](O)[C@H]1O` (stereo not given in full) the outcome was “inactive [at 11.6 µM]”. `NC1CCC(N[C@@H]2C[C@H]2c2ccccc2)CC1` (stereo not given in full) was tested, and the “activity change, negative = inhibition” value was 0.494%. In the case of `CC(C)NC[C@H](O)COc1ccc(CCOCC2CC2)cc1`, the “outcome” value is reported as “inactive”. With `C[C@]1(O)CC[C@@H]2C(C(=O)O)=CO[C@@H](O[C@@H]3O[C@H](COC(=O)c4ccc(O)cc4)[C@@H](O)[C@H](O)[C@H]3O)[C@@H]21` the “outcome” value was “inactive [at 25.7 µM]”. For `COc1cc(N2CCC(N(C)C)CC2)ccc1Nc1ncc(Cl)c(Nc2ccccc2P(C)(C)=O)n1`, the “outcome” value was “inactive”. With `COc1cc(/C=C/C(=O)OC[C@H]2O[C@H](O[C@]3(CO)O[C@H](CO)[C@@H](O)[C@@H]3O)[C@H](O)[C@@H](O)[C@@H]2O)cc(OC)c1O` the “activity change, negative = inhibition” value was -4.42% [at 25.7 µM]. With `CNC(=O)Nc1ccc(OC)c(NC(=O)NC(=O)c2cc(F)c(F)cc2Cl)c1` the “outcome” value was “inactive”. For `O=C(NC[C@H](O)CN1CCc2ccccc2C1)c1cc(NC2COC2)ncn1`, the “outcome” value was “inactive”. In the case of `COc1cc(C2Oc3c(OC)cc(CCCO[C@@H]4O[C@H](CO)[C@@H](O)[C@H](O)[C@H]4O)cc3C2CO)ccc1O` (stereo not given in full), the “outcome” value is reported as “inactive [at 25.7 µM]”. For `CC1(C)CC[C@]2(C(=O)O)CC[C@]3(C)C(=CCC4[C@@]5(C)CC[C@H](O[C@@H]6O[C@H](C(=O)O)[C@@H](O)[C@H](O)[C@H]6O)C(C)(CO)C5CC[C@]43C)C2C1` (stereo not given in full), the “activity change, negative = inhibition” value was -1.89% [at 25.7 µM]. For `CC(C)c1cc2c(c(O)c1O[C@@H]1O[C@H](CO)[C@@H](O)[C@H](O)[C@H]1O)CC1(O)CCC(O)C(C)(C)C1CC2` (stereo not given in full), the “activity change, negative = inhibition” value was -3.01% [at 25.7 µM]. With `CO[C@@H](Cc1ccc(OCCc2nc(-c3ccccc3)oc2C)c2ccsc12)C(=O)O` the “activity change, negative = inhibition” value was -5.31%. For `C=C1CC[C@@H]2[C@](C)(CO[C@@H]3O[C@H](CO)[C@@H](O)[C@H](O)[C@H]3O)CCC[C@@]2(C)[C@@H]1CCC1=CCOC1=O`, the “activity change, negative = inhibition” value was 2.69% [at 25.7 µM]. In the case of `COc1cc(COC2OC(CO)C(O)C(O)C2O)cc(OC)c1O` (stereo not given), the “outcome” value is reported as “inactive”. For `CC12CCC3C(C)(C)C(O)CCC3(C)C1Cc1c(oc(C(=O)O)cc1=O)O2` (stereo not given), the “activity change, negative = inhibition” value was 4.76%. In the case of `Nc1ccn([C@@H]2C(F)=C(CO)[C@@H](O)[C@H]2O)c(=O)n1`, the “outcome” value is reported as “inactive”. In the case of `COc1c(C(CC(C)C)OC(C)=O)ccc(Oc2c(O)cc(C)cc2/C=C/C(C)=O)c1C(=O)O` (stereo not given), the “activity change, negative = inhibition” value is reported as -7.4% [at 25.7 µM]. For `CC[C@H](C)[C@@H]1NC(=O)[C@H](Cc2ccc(OC)cc2)NC(=O)CCCSC[C@@H](C(=O)N2CCC[C@H]2C(=O)N[C@@H](CC(C)C)C(=O)NCC(N)=O)NC(=O)[C@H](CC(N)=O)NC(=O)[C@H](CCC(N)=O)NC1=O` (Y(Me)IQNCPLG-NH2; linker N-5 via X6), the “activity change, negative = inhibition” value was -1.04%. In the case of `CC1(C)C[C@H]2C3=CCC4[C@@]5(C)CC[C@H](O[C@H]6O[C@H](C(=O)O)[C@@H](O)[C@H](O)[C@H]6O[C@H]6O[C@H](CO)[C@@H](O)[C@H](O)[C@H]6O[C@@H]6O[C@H](CO)[C@@H](O)[C@H](O)[C@H]6O)[C@](C)(CO)C5CC[C@@]4(C)[C@]3(C)CC[C@@]2(C)[C@H](O[C@@H]2OC[C@H](O)[C@H](OC3O[C@H](CO)[C@@H](O)[C@H](O)[C@H]3O)[C@H]2O)[C@@H]1O` (stereo not given in full), the outcome is reported as “inactive [at 11.6 µM]”.
